Source: PubChem
The list is not random: actives were taken first. Their share in the collection is about 6.3%.
Autofluor 339 = intrinsic fluorescence of library compounds, ex339/em460 – biochemical, MLSMR library, data from DPM-DC assay, artefact control, profiling panel; 65,000 compounds, 5.5% hits; AID 709; fluorescence fold increase at 10 µM; compound autofluorescence, ex339/em460 nm, NADH buffer; hits give high values; 1 = no-compound wells, NADH background;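 active = at 10 µM, mean starting fluorescence two-fold or more over control wells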;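 also: signal is the first read of a kinetic run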
NADH enzymes = blocks coupling enzymes of NAD/NADH assays | coupled PK/LDH NADH assays, four targets | IC50, µM (doses to about 10 µM), without a hit: at the highest dose inhibition | 65,000 compounds, 0.02% hits;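 active = single-dose screening hits from any of four coupled enzyme assays that gave an IC50 when retested across doses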;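 also: the DPM-DC format reads NADH fluorescence rather than 340 nm absorbance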
DPM-DC inhibit = S. pneumoniae DPM-DC inhibition; 65,000 compounds, 0.49% hits; purified DPM-DC, PK/LDH coupled NADH fluorescence; calls only at 10 µM;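 active = the 320 compounds with the highest percent inhibition in the single-dose primary screen, excluding strongly autofluorescent ones, cut at about 32% in these data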;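 also: kinetic rate of NADH fluorescence loss reporting ADP formed by the decarboxylase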
MK inhibit = blocks S. pneumoniae mevalonate kinase; purified MK, PK/LDH-coupled NADH absorbance 340 nm; inhibition, % at 10 µM; 65,000 compounds, 0.48% hits; AID 555;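 active = ranked among the strongest by inhibition in the single 10 µM screen, a fixed top-ranked set picked for dose follow-up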
Abs 340nm = compound absorbs light at 340 nm. compound absorbance at 340 nm, fold over control. fold change at 10 µM. 65,000 tested, under 10 active. AID 708;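 active = at 10 µM dose, initial 340 nm absorbance at least 2 fold that of control wells; inactive = change under 2 fold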;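 also: initial absorbance extrapolated from kinetic A340 decline of NADH oxidation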
Spn PMK inh = S. pneumoniae PMK inhibition. purified PMK, PK/LDH-coupled NADH absorbance 340 nm. inhibition, % at 10 µM. AID 539. 65,000 compounds, 0.49% hits;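 active = top-ranked compounds by inhibition in the single 10 µM screen, taking a fixed number of the strongest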;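 also: 0% = full reaction with DMSO carrier and 100% = background rate without enzyme reaction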
* = called active by the depositor; i = inactive; . = no result given; + = active, no number.

SMILES	Autofluor 339	NADH enzymes	DPM-DC inhibit	MK inhibit	Abs 340nm	Spn PMK inh
CC(Sc1ccc2nnc(-c3ccc(F)cc3)n2n1)C(=O)O (stereo not given)	1.8	12%	i	18	1.1	6
CCc1c(C)c2cc(Cl)c(O)c(CN3CCCCC3)c2oc1=O	2.3*	4%	.	0	1.1	8
COc1ccc(C(O)C(CC(=O)NCCCOC(C)C)C(=O)NCCCOC(C)C)cc1OC (stereo not given)	1.1	3%	i	0	1	8
CCOC(=O)N1CCN(C(=O)Nc2ccc3nc(C)c(C)nc3c2)CC1	2.2*	7%	.	8	1.1	5
Cc1c(OCc2nn[nH]n2)ccc2c(-c3ccccc3)cc(=O)oc12	1.4	3%	i	0	1.1	9
O=S(=O)(c1ccc(F)cc1)N1CCC(N2CCN(c3ccccc3)CC2)CC1	1.1	6%	i	9	1.1	10
Cc1ccc2cc(C)c(N3CCN(c4ccccn4)CC3)nc2c1	1.5	4%	i	0	1.1	0
Cc1ccc2cc(CN(CCN3CCCC3)C(=O)Nc3ccccc3)c(=O)[nH]c2c1C	1.3	2%	i	0	1	6
CC(=O)Nc1nc2c(c3c1c(=O)oc1ccccc13)CCCCC2	1.2	3%	i	8	1	0
COCCOC(=O)c1c(C)oc2ccc(OC(=O)c3ccc4c(c3)OCO4)cc12	1.1	4%	i	0	1.1	11
COCCCNC(=O)c1cc2c(-c3ccc(Cl)cc3)nn(C)c2s1	2.2*	1%	.	1	1.1	0
CCCCCCC(=O)N1CCN(c2cc3c(cc2F)c(=O)c(C(=O)O)cn3CC)CC1	1	4%	i	0	1	7
Cc1ccnc(SCCn2c(Br)nc3c2c(=O)n(C)c(=O)n3C)n1	1.1	6%	i	8	1	9
Cc1oc(-c2cc(Cl)ccc2Cl)cc1-c1nn2c(C)nnc2s1	1.1	6%	i	0	1	18
Cc1cccc(NC(=O)CCCCCN2C(=O)c3ccccc3C2=O)n1	1.1	2%	i	3	1	11
CCCCn1c(SCC(=O)c2ccc(OC)cc2OC)nc2cc(S(N)(=O)=O)ccc21	2.5*	14%	i	4	1.1	10
COc1ccc(-n2c(N)c(C(=O)NCC3CCCO3)c3nc4ccccc4nc32)c(OC)c1 (stereo not given)	3.9*	8%	.	11	1	5
CCOC(=O)CSc1nc2ccccc2c(=O)n1CC1CCCO1 (stereo not given)	1.2	4%	i	0	1.1	11
CC(C)Cn1nc(NC(=O)C2CCCO2)c2cc3ccccc3nc21 (stereo not given)	2.1*	6%	i	7	1.1	2
COc1ccc(C2/C(=C(/O)c3ccc(F)cc3)C(=O)C(=O)N2CCCN(C)C)cc1 (stereo not given)	1.1	11%	i	9	1.2	14
CCN(c1ccccc1)c1cc(C)nc2nc(C)nn12	1	7%	i	5	1.1	15
O=C1Nc2ccc(S(=O)(=O)NCc3ccccn3)c3cccc1c23	3.8*	4%	.	1	1.1	7
Cc1cc(NCCCN2CCOCC2)n2nc(C)c(-c3ccc(F)cc3)c2n1	1.6	8%	i	0	1.1	25*
Cc1cc(-c2nc3ncccc3o2)ccc1N	3*	5%	.	9	1.1	7
O=C(NCCCn1ccnc1)Nc1cccc(Cl)c1	1.1	7%	i	9	1	6
SMILES	Autofluor 339	NADH enzymes	DPM-DC inhibit	MK inhibit	Abs 340nm	Spn PMK inh
COc1cc(C(=O)OCC(=O)Nc2c(F)c(F)c(F)c(F)c2F)cc(OC)c1OC	1.1	2%	i	3	0.99	4
Cn1c(C(=O)NCCCN2CCN(c3ccc(F)cc3)CC2)cc2c(=O)n(C)c3ccccc3c21	1.1	2%	i	7	0.99	9
CC(=O)c1c(C)nn(CC(O)Cn2c3c(c4cc(C)ccc42)CCCC3=O)c1C (stereo not given)	5.2*	8%	.	11	1.1	4
CC1(C(=O)N(CC(=O)NC2CCCC2)Cc2ccco2)CC(=O)N=C2C=CC=CN21 (stereo not given)	4.8*	7%	.	6	1	8
CCN(C(=O)CN1CCN(c2ccc(O)cc2)CC1)c1c(N)n(Cc2ccccc2)c(=O)[nH]c1=O	1	6%	i	2	1	13
CCc1ccc(OCC(=O)N(C)C)c(Br)c1	1.1	9%	i	9	1.1	8
CCOc1ccccc1C1CC(c2ccc(Br)cc2)Nc2nc(N)nn21 (stereo not given)	1.2	3%	i	4	0.98	6
CCOc1ccccc1NC(=O)c1c(NC(=O)CNCc2ccco2)sc2c1CCC2	1.4	5%	i	3	1.1	11
Oc1ccc(-c2nc3ccccn3c2NCc2ccc3c(c2)OCO3)cc1	3.7*	12%	.	6	1	17
Cc1ccc(C2C=C(c3ccccc3OC(F)F)Nc3ncnn32)cc1 (stereo not given)	2.1*	12%	i	13	1	14
O=c1cc(C23CC4CC(CC(C4)C2)C3)[nH][nH]1	1.1	19%	i	32	1	24
Cc1ccc(C)c(S(=O)(=O)c2c(N)n(/N=C/c3ccco3)c3nc4ccccc4nc23)c1	2.1*	1%	i	0	1.1	0
CCCCn1c(SCC(=O)Nc2ccc(OC)cc2)nc2ccc(N3CCOCC3)cc2c1=O	2.4*	7%	i	7	0.98	4
COC(=O)C1=C(CSCc2ccco2)NC(=O)NC1c1cc(C)ccc1C (stereo not given)	1	5%	i	7	1	13
CC1=C(C(=O)Nc2cc(C)ccn2)C(c2ccc(C)cc2)C2=C(CCCC2=O)N1 (stereo not given)	2.3*	3%	.	5	1.1	0
Cc1nc(N2CCN(C(=O)c3ccc(Cl)cc3)CC2)c(C#N)c2c1COC(C)(C)C2	2.3*	5%	.	2	1	8
Cc1ccc2c(C)nc(NC3=NCN(CCc4ccccc4)CN3)nc2c1	1.1	6%	i	9	1	8
CCc1cc(=O)oc2cc(OCC(=O)O)c(Cl)cc12	2.4*	12%	i	6	1.1	4
CCOc1cc(C(=O)CSc2nnc(CNc3ccc(Cl)cc3)o2)ccc1NC(=O)CC	1.1	3%	i	3	1	7
Cc1c(C)[n+](=O)c(-c2cccs2)c(C)n1[O-]	1.2	1%	i	2	1.1	0
COc1cc2c(cc1OC)/C(=C/C(=O)N1CCOCC1)NC(C)(C)C2	2.5*	13%	+	6	1	1
Cc1ccc(S(=O)(=O)N2CCOCC2)cc1C(=O)N1CCOCC1	1	6%	i	2	1	4
CCCc1cc(C(N)=O)c(NC(C)=O)s1	1	7%	i	11	1	9
O=C(c1cc(-c2ccco2)on1)N1CCCc2ccccc21	1.2	29%	i	50*	1	31*
Nc1ccc(-c2nc3ccccc3[nH]2)cc1	2.1*	3%	.	6	1.1	0
Cn1c(=O)c2c(nc(N3CCOCC3)n2C)n(C)c1=O	1.1	9%	i	0	1	26*
COc1ccc(F)cc1CN1CCN(c2cc(C)nc3c4c(C)cc(C)nc4nn23)CC1	3.9*	4%	.	1	1.1	6
